# Source: PubChem BioAssay
# TrxR1 substrate = is turned over as a substrate by rat TrxR1 | AID 588456 | 390,000 tested, 0.01% active | Potency, µM (highest dose often 114 µM), for the others: at the top dose activity change, negative = substrate turnover | O89049 | purified TrxR1 substrate turnover, NADPH consumption readout; further: on the % scale 0 is the no-effect control and ±100 the full control effect; nearly all actives have a fitted effect of over 50% in size
# Target sequence (O89049 whole entry, looked up): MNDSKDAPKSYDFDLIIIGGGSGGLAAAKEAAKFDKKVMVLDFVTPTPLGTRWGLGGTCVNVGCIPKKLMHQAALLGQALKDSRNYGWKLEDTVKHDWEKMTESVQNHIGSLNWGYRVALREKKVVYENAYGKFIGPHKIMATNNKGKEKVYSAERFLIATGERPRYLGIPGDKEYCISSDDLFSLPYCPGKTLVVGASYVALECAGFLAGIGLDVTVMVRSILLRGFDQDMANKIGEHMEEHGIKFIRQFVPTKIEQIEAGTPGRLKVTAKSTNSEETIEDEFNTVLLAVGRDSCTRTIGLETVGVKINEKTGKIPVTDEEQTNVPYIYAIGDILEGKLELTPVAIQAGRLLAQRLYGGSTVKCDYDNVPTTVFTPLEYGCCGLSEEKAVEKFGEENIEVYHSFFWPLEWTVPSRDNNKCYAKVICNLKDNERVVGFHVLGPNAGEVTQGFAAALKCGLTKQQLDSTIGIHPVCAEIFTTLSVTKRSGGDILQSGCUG
#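 Rat TrxR1, dispensed at 90 nM, was prereduced with 400 uM NADPH (final) for 5 min at ~22 deg C, then incubated with compound 15 min before 400 uM selenite. A first-read NADPH fluorescence drop versus no-compound background flagged substrates.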
# VDR inh = inhibitors of human vitamin D receptor. AID 504847. Potency, µM, inactives show max response, negative = inhibition, usual class: inhibitors. P11473. 400,000 tested, 0.93% active. VDR-SRC2-3 peptide fluorescence polarization, 2 h; further: on the % scale 0 is the no-effect control and ±100 the full control effect
#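 Measured by FP: displacement of SRC2-3 coactivator peptide from VDR by library compounds, following a two-hour ambient incubation.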
# KAT2A inh = inhibitors of human GCN5L2 histone acetyltransferase | Q92830 | GCN5L2 HAT assay, ThioGlo1 CoA-SH fluorescence | Potency, µM (top dose mostly 58.9 µM), inactives show at the top dose activity change, negative = inhibition, most hits filed as inhibitors | 390,000 tested, 0.21% active | AID 504327; further: on the % scale 0 is the no-effect control and ±100 the full control effect
#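 Fluorescence readout, Ex340nm/Em540nm: ThioGlo1 (50uM final) reacts with free CoA thiol released as 20nM GCN5L2 acetylates H3(1-25) peptide (75uM) using acetyl-CoA (70uM). Compound and enzyme sat 15 min beforehand; 20 min room-temperature reaction.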
# TrxR1 inh = blocks rat thioredoxin reductase 1; Potency, µM (top dose mostly 114 µM), for the others: at the top dose activity change, negative = inhibition, hits mostly inhibitors; O89049; 390,000 tested, 1% active; recombinant rTrxR1, NADPH fluorescence consumption, selenite substrate; further: on the % scale 0 is the no-effect control and ±100 the full control effect; nearly all actives have a fitted effect of over 65% in size
#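 Rat TrxR1 (90 nM in the dispensed reagent) was pre-reduced with 400 uM NADPH for 5 min at room temperature, then incubated with compound for 15 min. After 400 uM selenite was added, NADPH fluorescence (Ex 340/Em 450 nm) was followed for 8 min.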
# VDR confirm = inhibits human vitamin D receptor, primary hit validation | Potency, µM, hits mostly inhibitors | VDR-coactivator inhibition assay, qHTS confirmation | AID 602199 | shares compounds with VDR inh | 840 tested, 89% active
# VDR FP fluor = confirmation of human VDR-coactivator binding inhibitors, fluorescein label | shares compounds with VDR inh | VDR-coactivator binding, fluorescein fluorescence polarization | Potency, µM (series often up to 57.1 µM), for inactives: top-dose activity change, negative = inhibition, hits mostly inhibitors | 840 tested, 48% active | AID 602200
# VDR bla reporter = VDR (human) inhibition, cell-based beta-lactamase validation; VDR beta-lactamase reporter cells, FRET ratio; cells co-treated with VDR agonist LG190178; AID 602202; 840 tested, 23% active; Potency, µM (titrated, usually from 46.1 µM), for the others: at the top dose activity change, negative = inhibition, actives largely listed as inhibitors; shares compounds with VDR inh; further: on the % scale 0 is the no-effect control and ±100 the full control effect
# VDR cytotox = cell toxicity, VDR inhibitor hit counter-screen. shares compounds with VDR inh. Potency, µM (titrated, usually from 48.3 µM), for inactives: top-dose activity change, negative = cytotoxicity, actives largely listed as cytotoxic. cytotoxicity counter-screen, cell viability, qHTS. 840 tested, 18% active;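 further: plate controls were DMSO for no effect and high-concentration cycloheximide for full effect; nearly all actives have a fitted effect of over 75% in size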
# Numbers without * were called inactive; ? = inconclusive; . = no result shown; [ ] = dose if it differs, or a comment. Most compounds without a hit are left out; they make up all but 1.8% or so of the library. The call rests on the fitted dose curve; in most records, active means well fitted curve in the direction sought with a large enough effect; inconclusive means small, poorly fitted or top-dose-only effect, or another doubt; inactive means no such curve, though single readings can be large; an effect the other way counts as inactive or inconclusive. Potency means the concentration at half of the fitted maximal effect.
SMILES,TrxR1 substrate,VDR inh,KAT2A inh,TrxR1 inh,VDR confirm,VDR FP fluor,VDR bla reporter,VDR cytotox
Cc1cccc(-n2nnc3cnn(C)c3c2=O)c1,-2.8%[57.1 µM],10.6%,-5.3%,5.9%[57.1 µM],.,.,.,.
CN(C)CCOC(=O)[C@@H](c1ccccc1)C1(O)CCCC1,.,-10.6%,0.1%,.,.,.,.,.
Brc1ccc[n+](CCC2CCCCC2)c1,-3.5%,.,.,-8.2%,.,.,.,.
CC(=O)Nc1cccc(C(=O)/C=C/c2ccc(Br)cc2)c1,-8.9%,25.1µM*,-0.3%,?,7.08*,8.91µM*,?,-19.5%
Cc1cc(NC(=O)c2cn(C3CCCCC3)c(=O)c3c2c2ccccc2n3C)no1,9.7%,-8.0%,-10.3%,18.2%,.,.,.,.
COc1cc(/C=C2\C(=N)N3N=C(S(C)(=O)=O)SC3=NC2=O)ccc1OS(=O)(=O)c1ccccc1,.,.,-40.4%,.,.,.,.,.
CCC1C/C(=C\c2cccnc2)C(=O)/C(=C/c2cccnc2)C1 (configuration not stated),-4.8%,22.4µM*,0.0%,?,5.32*,3.55µM*,5.8µM*,20.6µM*
O=C1c2ccccc2CC[C@H]1CNCCc1ccc(O)cc1,.,3.55µM*,-12.1%,.,?,?,-4.7%,17.1%
CCN(CC)c1cc(C)c(/C=C/c2ccnc3ccccc23)cc1C,-8.1%,.,.,4.1%,.,.,.,.
Cc1noc(C)c1C(=O)N1CCC[C@@]2(CCN(C(=O)NC(C)C)C2)C1,.,-3.5%,?,.,.,.,.,.
O=C(NCc1ccc2c(c1)OCO2)c1nc(S(=O)(=O)Cc2ccccc2)ncc1Cl,2.7%,22.4µM*,-10.2%,11.2µM*,9.47*,?,18.4µM*,?
Nc1nc2c(nc(N3CCOCC3)n2COCCO)c(=O)[nH]1,4.7%,.,.,14.5%[0.0914 µM],.,.,.,.
O=c1cc(-c2ccccc2)oc2cc(OCc3ccccc3)cc(O)c12,-2.2%[57.1 µM],20.6%,-0.2%,27.1%[57.1 µM],.,.,.,.
c1coc(-c2nc3ccccc3nc2-c2ccco2)c1,24.5%,?,-19.9%,?,.,.,.,.
O=C1/C(=C/c2cccnc2)CCC/C1=C\c1cccnc1,-8.4%,50.1µM*,-2.0%,?,12.6*,20µM*,5.8µM*,15µM*
CCc1ccc(CNC(=O)Cn2nc(C)n3c(cc4cc(C)ccc43)c2=O)cc1,6.0%,9.2%,-3.3%,22.5%,.,.,.,.
COc1ccc(/C=C2/C(=O)N(c3c(F)c(F)c(F)c(F)c3F)N=C2C)cc1,1.5%,50.1µM*,-26.2%,-5.7%,?,17.8µM*,15.0%,22.2%
CCC(=O)OCCNc1cc(Sc2nccn2C)c2nonc2c1[N+](=O)[O-],-7.4%,31.6µM*,28.1%,0.282µM*,21.2*,?,?,14.6µM*
Cc1cc(C)c(S(=O)(=O)NCC(c2ccco2)S(=O)(=O)c2cccs2)c(C)c1 (configuration not stated),3.8%[57.1 µM],-7.7%,-9.4%,?,.,.,.,.
O=C(CCC(=O)N1CCN(c2ccccn2)CC1)c1cccs1,7.0%,-21.2%,-1.6%,12.0%,.,.,.,.
Clc1ccc(C[n+]2csc3ccccc32)cc1,-9.7%,50.1µM*,-1.6%,?,15*,?,19.3%,3.8%
O=C(/C=C/c1ccc([N+](=O)[O-])cc1)c1cccs1,-10.7%,?,-4.9%,-16.0%,?,7.08µM*,?,-9.0%
O=C1NN(c2ccccc2)C(=O)/C1=C\c1cccc(OC(=O)c2cccs2)c1,-8.7%[57.1 µM],50.1µM*,-15.9%,?,8.44*,?,?,?
Cc1cc(C)c(C#N)c(=N)o1,12.7%,44.7µM*,-6.4%,?,?,?,-21.5%,4.4%
O=C(/C=C/c1ccc(OCc2ccccc2)c(OCc2ccccc2)c1)c1cccnc1,-7.5%,?,-13.8%,23.0%[57.1 µM],7.08*,3.98µM*,-13.7%,-5.0%
SMILES,TrxR1 substrate,VDR inh,KAT2A inh,TrxR1 inh,VDR confirm,VDR FP fluor,VDR bla reporter,VDR cytotox
Cc1ccc(C(C[N+](=O)[O-])n2nc(C)cc2C)cc1 (configuration not stated),-3.8%,79.4µM*,-5.8%,5.62µM*,13.4*,8.91µM*,?,?
C(=C1c2ccccc2Oc2ccccc21)c1ccccc1,7.6%[0.0914 µM],.,.,16.1%[0.0914 µM],.,.,.,.
CC(=O)Nc1ccc(NS(=O)(=O)c2ccc3[nH]c4c(c3c2)CCCCC4)cc1,3.4%,9.8%,9.0%,9.7%,.,.,.,.
Fc1cccc(Cl)c1CNc1ccc(N2CCCC2)cc1,3.3%[57.1 µM],50.1µM*,-5.3%,3.98µM*,11.9*,12.6µM*,-15.8%,?
c1ccc(-c2nnc3sc(-c4csc5c4CCCC5)nn23)cc1,0.0%,?,?,-7.9%,14.1*,10µM*,?,?
COC(=O)c1c(-c2ccc(Cl)cc2)noc1N1CCN(c2cc(C)ccc2C)CC1,-5.7%[57.1 µM],6.2%,-0.6%,8.1%[57.1 µM],.,.,.,.
O=C(/C=C/c1ccccc1Cl)c1cccnc1,1.9%,44.7µM*,-8.4%,7.08µM*,6.7*,?,?,?
O=C1CCCc2cc(S(=O)(=O)N3CCCC(C(=O)NCc4ccccc4Cl)C3)ccc2N1 (configuration not stated),-0.4%,-1.1%,1.8%,21.1%,.,.,.,.
Cc1c(C)n(Cc2ccc(F)cc2)c2ccc(C(=O)NCc3ccco3)cc12,2.7%[57.1 µM],5.2%,-8.8%,17.4%[57.1 µM],.,.,.,.
CN(C)S(=O)(=O)c1cccc(NC(=S)Nc2ccc(Cl)cc2Cl)c1,-12.2%,-11.5%,-0.2%,?,.,.,.,.
O=C(Nc1cc(S(=O)(=O)N2CCOCC2)ccc1N1CCCCC1)c1cc(-c2ccccn2)nc2ccccc12,-4.0%[57.1 µM],44.7µM*,-8.0%,-17.3%[57.1 µM],23.8*,8.91µM*,21.8%,-2.3%
O=[N+]([O-])c1ccc2nc(CO)[nH]c2c1,0.5%,.,.,-2.4%,.,.,.,.
CCCCc1c(C(=O)O)cc(OC)cc1C(=O)O,5.6%,9.8%,-1.4%,11.7%,.,.,.,.
Cc1ccccc1NC(=O)CSc1ccc(-c2ccco2)nn1,-2.5%,-10.9%,21.7%,?,.,.,.,.
